Data on 62 compounds can be found in PubChem BioAssay AID2796 (The Scripps Research Institute Molecular Screening Center, 2010).

The campaign covered roughly 320,000 compounds. About 8,000 (2.5%) were called active. The sample holds actives, similar compounds and a random draw of the others, so the mix is not that of the screen. Values without a mark were called inactive. Rule as the data show it: active = activation above about 47%; inactive = the rest.

Sequence of Aryl hydrocarbon receptor (Homo sapiens) (P35869 whole entry, looked up): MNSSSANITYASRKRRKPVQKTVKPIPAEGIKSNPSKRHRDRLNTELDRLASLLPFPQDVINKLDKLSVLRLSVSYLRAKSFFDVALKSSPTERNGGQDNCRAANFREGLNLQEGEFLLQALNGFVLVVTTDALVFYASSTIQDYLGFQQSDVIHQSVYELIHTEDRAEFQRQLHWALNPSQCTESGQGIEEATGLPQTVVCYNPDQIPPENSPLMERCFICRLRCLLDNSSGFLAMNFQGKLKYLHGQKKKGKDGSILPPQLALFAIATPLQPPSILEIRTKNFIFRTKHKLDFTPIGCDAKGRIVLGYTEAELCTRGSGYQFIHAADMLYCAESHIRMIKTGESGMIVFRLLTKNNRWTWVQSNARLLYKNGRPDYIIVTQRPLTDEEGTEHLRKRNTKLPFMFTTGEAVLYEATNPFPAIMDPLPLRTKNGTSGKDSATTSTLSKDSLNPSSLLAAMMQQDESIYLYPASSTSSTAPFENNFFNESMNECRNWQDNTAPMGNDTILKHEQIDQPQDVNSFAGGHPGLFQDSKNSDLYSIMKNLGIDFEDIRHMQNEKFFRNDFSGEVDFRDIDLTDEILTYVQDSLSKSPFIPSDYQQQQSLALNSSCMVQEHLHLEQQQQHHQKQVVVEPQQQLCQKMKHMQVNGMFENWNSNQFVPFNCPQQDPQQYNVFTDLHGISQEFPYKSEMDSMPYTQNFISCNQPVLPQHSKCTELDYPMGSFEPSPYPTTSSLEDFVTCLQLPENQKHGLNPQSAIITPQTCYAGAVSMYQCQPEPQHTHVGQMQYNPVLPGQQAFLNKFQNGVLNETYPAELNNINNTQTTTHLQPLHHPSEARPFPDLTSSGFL

This assay concerns the target Aryl hydrocarbon receptor (Homo sapiens) (UniProt P35869). Nature of the assay: AHR activators, primary screen, cell-based, luminescence, luciferase reporter, human (AID 2796).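 Also: 0% = vehicle wells and 100% = reference agonist.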 To be noted: AHR-responsive luciferase reporter cells, at 5 µM, active compounds read high. In general terms: Reporter assays use an easily measured gene product as a stand-in for the process of interest.
As to `CCCCCc1ccc(-c2ccc(C(=O)O)cc2)nc1`, the activation is -9.97%. For `COc1cc(NC(=O)Nc2ccc(C)cc2)cc([N+](=O)[O-])c1`, the activation was 61.8% (active). As to `COc1ccc(Cc2nnc(SCC(=O)Nc3ccc(C)c(Cl)c3)[nH]c2=O)cc1`, the activation is -0.12%. As for `CCc1ccccc1N(CC(=O)N1CCN(c2ccccc2F)CC1)S(C)(=O)=O`, the figure is -0.81%; as for `Cc1ccc(C(=O)OC2=CC(=O)CC(C)(C)C2)cc1`, 3.37%.

Consider `CCc1nc2sc(C(=O)O)c(N)c2c2c1CCCC2`, for which the activation is 0.64%. The value for `CCS(=O)(=O)N1Cc2ccccc2CC1C(=O)Nc1nc2ccc(F)cc2s1` (configuration not stated) was -3.42%. The value for `COc1ccc(C(=O)NC(=S)Nc2ccc(Cl)cn2)cc1OC` was 5.66%; that for `Cc1cccc(NC(=O)c2ccc(S(=O)(=O)N(C)c3ccccc3)cc2)n1` was 13.7%; that for `CCOC(=O)Cc1csc(NC(=O)COc2ccc3c(C)cc(=O)oc3c2)n1` was 59.9% (active). For the compound `O=C(COC(=O)C1CCCO1)Nc1nc(-c2ccc(F)cc2)cs1` (configuration not stated), the activation is -1.85%. As for `NC(=O)c1c(Nc2nc3c(F)cccc3s2)sc2c1CCCC2`, the figure is 52.5% (active); as for `CC1CCN(c2ccc([N+](=O)[O-])c(SCCO)c2)CC1`, 13.1%; as for `CC(C(=O)N=Nc1c(O)n(C)c2ccc(Br)cc12)n1cnc2ccccc2c1=O` (configuration not stated), 80% (active). Regarding `O=C1COc2ccc(C(=O)COC(=O)c3ccccc3Cl)cc2N1`, the activation is -0.97%. In the case of `COc1cc(/C=C2/C(=O)ON=C2C)ccc1OCc1ccccc1F`, the activation is 0.62%. Regarding `O=C(NCc1ccncc1)c1ccc(NS(=O)(=O)c2cccc([N+](=O)[O-])c2)cc1`, the activation is -0.44%. Regarding `C/C(=N\NC(=S)NC1CCCCC1)c1ccc(C)o1`, the activation is 8.26%. The value for `Cc1cc(N/N=C\c2ccc(Br)cc2)nc(-n2nc(C)cc2C)n1` was 27.3%; that for `CCC(C)(C)NC(=O)/C=C/c1cc(OC)c(OC)c(S(=O)(=O)N2CCc3ccccc32)c1` was 5.39%; that for `COC(=O)C1=C(N)Oc2c(oc(CO)cc2=O)C1c1c(F)cccc1Cl` (configuration not stated) was -0.25%. As to `O=C(CSc1nnc(-c2ccccc2O)o1)NC1CCCCC1`, the activation is -6.68%. The value for `CN1CCN(c2ccc([N+](=O)[O-])c(Sc3nc4ccccc4[nH]3)c2)CC1` was 50% (active); that for `Cc1cccc2cc(CN(Cc3nnnn3Cc3ccccc3)C3CCCC3)c(=O)[nH]c12` was 12.9%.

Turning to `COc1ccc(-c2cc(C(=O)Nc3ccccc3O)c3ccccc3n2)cc1`, the activation is -7.68%. On to `Cc1ccc(S(=O)(=O)N(CC(=O)Nc2cccc([N+](=O)[O-])c2)Cc2ccc(Cl)cc2)cc1`, for which the activation is 6.55%.

Turning to `COc1ccc(Nc2oc(-c3ccccc3Cl)nc2C#N)cc1`, the activation was -7.03%.

For the compound `CCOC(=O)c1c(C2CC2)csc1NC(=O)CSCc1c(C)noc1C`, the activation is 74.2% (active). On to `N#Cc1ccc(OCCN2C(=O)NC3(CCSC3)C2=O)cc1` (configuration not stated), for which the activation was -2.11%.

For the compound `O=C(Nc1cccc(Br)c1)c1ccc2snnc2c1`, the activation was 106% (active). The value for `CCCn1nnc2sc3c(c2c1=O)CCC(C)C3` (configuration not stated) was -0.09%; that for `CCC(c1nnnn1C1CCCC1)N(Cc1cccs1)Cc1cc2cccc(C)c2[nH]c1=O` (configuration not stated) was 54.6% (active); that for `Cc1ccc(NC(=O)c2cc(-c3ccccc3O)n[nH]2)cc1C` was -2.85%. On to `Cc1cc2nc(-c3ccc(NC(=O)c4cccnc4)cc3)oc2cc1C`, for which the activation was -6.99%. With `Cc1c(C(=O)NC(=S)NCc2cccnc2)oc2ccccc12`, the activation was 6.27%. The value for `Cc1ccc(C(=O)NCC(=O)OCc2nnc(-c3ccccc3)o2)cc1` was 1.68%; that for `C=CCNc1ncnc2ccc(Br)cc12` was 0.32%. With `Cc1nonc1NC(=O)c1oc2ccccc2c1C`, the activation is 12.5%. As for `O=c1[nH]c2cccnc2n1-c1ccc([N+](=O)[O-])cc1`, the figure is 60.9% (active); as for `Clc1ccc(-c2csc(-c3ccncc3)n2)cc1`, 63.4% (active). As for `O=C(COC(=O)c1ccco1)Nc1ccc(Cl)cn1`, the figure is 10.9%.

`O=S1(=O)CC(NCc2ccccc2)C(Nc2ccc(Cl)cc2)C1` (configuration not stated): the activation was 0.94%. The value for `O=C(NCc1cccc(Cl)c1)C1CCC(=O)N(C2CC2)C1` (configuration not stated) was 7.52%; that for `Cc1cc(C)c(S(=O)(=O)c2ccccc2)c(OC(=O)c2c(F)cccc2Cl)n1` was -0.47%; that for `COc1ccc([N+](=O)[O-])cc1-c1nc2ccccc2nc1-c1ccccc1` was 3.27%. With `CC(=O)c1nn(-c2cccc(C(F)(F)F)c2)c(=O)[nH]c1=O`, the activation is 0.72%. The value for `O=C1Nc2ccccc2/C1=C/c1ccnc2ccccc12` was 8.16%; that for `CCOC(=O)CCc1c(C)c(C#N)c2[nH]c3ccccc3n2c1=O` was 4.77%. For `CCCc1cc(=O)oc2c(C)c(OCC(=O)N3CCC(C(=O)O)CC3)ccc12`, the activation was 0.65%. The value for `Cc1cccc(NC(=O)N(Cc2cc3cc(C)cc(C)c3[nH]c2=O)CC2COCCO2)c1` (configuration not stated) was 59.6% (active); that for `C=CCN(c1ccccc1C(=O)NCC(=O)OCC)S(=O)(=O)c1ccc(C)cc1` was -1.83%. For `COc1cccc(C(O)Cc2nc3ccccc3n2C)c1OC` (configuration not stated), the activation is 6.17%. In the case of `Cc1cccc(NC(=O)c2cc(N3C(=O)CCC3=O)ccc2Cl)n1`, the activation was -0.56%.

In the case of `CCc1nc(Nc2ccc(NC(C)=O)cc2)c2oc3ccccc3c2n1`, the activation is 5.36%.

Regarding `CCC(=O)/C(=C(/O)c1ccccc1)c1nc2ccccc2[nH]1`, the activation was 64.6% (active). For the compound `O=C(Cc1ccc([N+](=O)[O-])cc1)Nc1ccc(C(=O)N2CCOCC2)cc1`, the activation is 0.42%.

For the compound `COc1ccc(CNC(=O)CN(c2ccc(OC)c(Cl)c2)S(=O)(=O)c2ccc(C)cc2)cc1`, the activation was 4.87%. Consider `O=[N+]([O-])c1ccc2nc(-c3ccccn3)[nH]c2c1`, for which the activation is 3.58%. On to `Cc1nc(-c2ccccc2)sc1C(=O)/C=C/N(C)C`, for which the activation was 3.46%.

Consider `O=C(COC(=O)c1cccc(Cl)c1)NC1CCCCCCC1`, for which the activation is 0.68%. Regarding `O=C1c2ccccc2C2=Nc3ccccc3SC(c3ccccc3F)C12` (configuration not stated), the activation is 74.3% (active). As for `Cc1csc(=O)n1CC(=O)Nc1ccc(S(C)(=O)=O)cc1`, the activation was -1.77%.
